Sm TGR block = inhibitors of Schistosoma mansoni thioredoxin glutathione reductase. purified TGR, DTNB reduction, TNB absorbance 405 nm. Potency, µM (doses to about 114 µM), without a hit: top-dose activity change, negative = inhibition, actives largely listed as inhibitors. hit rate 3% among 360,000; also: nearly all actives have a fitted effect of over 60% in size
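TGR 20 nM + NADPH 100 uM (dispensed conc.), cpd preinc 15 min RT; start with NADPH (500 uM addition) then DTNB (15 mM addition). Kinetic TNB absorbance, 405 nm filter. Four-parameter Hill fit across titration.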
AmpC no deterg = inhibitors of E. coli AmpC beta-lactamase without detergent; hit rate 0.52% among 330,000; AmpC nitrocefin hydrolysis, absorbance 480 nm, 0.0001% Triton; AID 485341; Potency, µM (titrated, usually from 57.1 µM), without a hit: top-dose activity change, negative = inhibition, actives largely listed as inhibitors; P00811;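 also: plate controls were no compound for no effect and no enzyme for full effect; nearly all actives have a fitted effect of over 20% in size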
Target sequence (P00811 whole entry, looked up): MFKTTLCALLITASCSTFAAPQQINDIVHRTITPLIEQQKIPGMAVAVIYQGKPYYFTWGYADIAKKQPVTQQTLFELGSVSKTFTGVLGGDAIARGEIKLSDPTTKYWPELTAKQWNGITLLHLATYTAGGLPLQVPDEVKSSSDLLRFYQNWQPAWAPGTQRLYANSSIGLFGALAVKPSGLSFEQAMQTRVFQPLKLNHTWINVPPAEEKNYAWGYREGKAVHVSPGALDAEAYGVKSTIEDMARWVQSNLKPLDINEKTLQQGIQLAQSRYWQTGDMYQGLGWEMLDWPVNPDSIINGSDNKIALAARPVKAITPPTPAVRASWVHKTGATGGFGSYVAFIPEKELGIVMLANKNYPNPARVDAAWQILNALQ
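AmpC (5.3 nM in the dispensed reagent) in 20 mM phosphate pH 7.0 with 0.01% (detergent screen) or 0.0001% Triton X-100 was preincubated with compounds for 15 min at room temperature. Nitrocefin was then added from an 800 uM solution, and hydrolysis was followed at 480 nm.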
AmpC detergent = AmpC beta-lactamase inhibition with detergent present. AmpC hydrolysis of nitrocefin, absorbance 480 nm, 0.01% Triton. Potency, µM (series often up to 114 µM), for the others: top-dose activity change, negative = inhibition, actives largely listed as inhibitors. hit rate 0.041% among 370,000. AID 485294;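 also: 0% = no-compound wells and -100% = no-enzyme wells; nearly all actives have a fitted effect of over 25% in size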
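20 mM phosphate pH 7.0 + 0.01% (detergent screen) or 0.0001% Triton X-100; 5.3 nM AmpC reagent; cpd preinc 15 min RT; nitrocefin (800 uM stock) to start; A480 q20 s × 4 min; Activity was normalised to no-enzyme and no-compound control wells.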
* = called active by the depositor; ? = inconclusive; nt = no result shown; [ ] = another dose, or the depositor's remark. Only some compounds are listed: those with a hit (about 3.3% of all), similar ones and a draw of the others. Calls follow the shape of the dose curve; as a rule, active = well fitted curve in the direction sought with a large enough effect; inconclusive = small, poorly fitted or top-dose-only effect, or another doubt; inactive = no such curve, though single readings can be large; an effect the other way counts as inactive or inconclusive. Unless noted, % is scaled to controls: 0 for no effect and ±100 for the full control effect; potency is read from the fitted curve at half-maximal effect.

SMILES	Sm TGR block	AmpC no deterg	AmpC detergent
Oc1ccccc1OCc1nc2ccccc2s1	8.5%	-28.4%	-5.8%
COc1cc(S(=O)(=O)NCC(c2ccco2)N2CCCCC2)ccc1NC(C)=O (stereo unspecified)	-11.6%	-28.0%	0.6%
COc1ccccc1CNC(=O)C1CCCCN1S(=O)(=O)c1ccccc1 (stereo unspecified)	0.1%	-6.3%	6.1%
O=S(=O)(NCc1cn2ccsc2n1)c1cccs1	9.5%	-10.3%	-8.9%
CCOC(=O)c1sc(NC(=O)C2CC2)cc1C	-1.1%	-24.0%	-7.2%
COc1ccc(C)cc1NC(=O)c1noc2c1CSc1ccccc1-2	8.8%	nt	-1.8%
O=C(CCCN1C(=O)C(c2ccccc2)Oc2cccnc21)NCc1ccc(F)cc1 (stereo unspecified)	1.8%	24.7%	-0.6%
O=C1CC(N2CCC(c3nc4ccccc4[nH]3)CC2)C(=O)N1Cc1ccccc1 (stereo unspecified)	?	nt	0.9%
CCc1nnc(NS(=O)(=O)c2ccc(NC(=O)CCC(=O)OC)cc2)s1	4.6%	-5.2%	3.8%
Cc1ccc(C)c(N2CCN(C(=O)c3cc4ccccc4oc3=O)CC2)c1	5.0%	52.9%	-10.1%
O=C(N/N=C/c1ccccc1)c1ccc(CN2C(=O)c3cccc4cccc2c34)cc1	-15.0%	?	-4.3%
C/C(=N/NC(=O)CNC(=O)c1cccnc1)c1ccccc1	6.2%	-16.3%	-2.3%
Cc1ccccc1-c1nc(CS(=O)(=O)CC(=O)N2CCN(c3ccccc3)CC2)c(C)o1	6.2%	nt	0.9%
COc1ccc(OC)c(C2Nc3c(Cl)ccc(C(=O)O)c3C3C=CCC32)c1 (stereo unspecified)	1.58µM*	-42.1%	2.4%
N#CC1=C(N)Oc2cc(N)ccc2C1c1ccccc1Cl (stereo unspecified)	-17.7%	-48.1%	?
COc1ccc(OC)c(S(=O)(=O)Nc2cc3c(C(C)=O)c(C)oc3c3ccccc23)c1	-25.5%	nt	6.2%
Cc1cccc(C(=O)NCc2ccco2)c1	44.7µM*	-25.9%	?
CC(C)(C)C1CCc2c(sc(NC(=O)c3ccco3)c2C(=O)Nc2ccccc2Cl)C1 (stereo unspecified)	-2.7%	nt	0.0%
CC(Cl)C(=O)NC(=O)NC12CC3CC(CC(C3)C1)C2 (stereo unspecified)	-15.4%	-12.9%	-2.9%
CCC(=O)Nc1cc(NC(=O)CSc2ncc(-c3ccc(F)cc3)n2Cc2ccco2)ccc1C	44.7µM*	59.0%	?
O=C(COC(=O)C1CC1)Nc1ncc(Cl)cc1Cl	-16.3%	-18.2%	-10.7%
COCCN(C(=O)COC(=O)c1ccccc1NCc1ccco1)c1c(N)n(Cc2ccccc2)c(=O)[nH]c1=O	6.8%	?	-7.4%
O=C(OCc1cc(=O)n2c(n1)sc1ccccc12)c1ccc(O)cc1	-2.4%	-29.2%	-9.7%
Cc1ccc(NC(=O)CNC(=O)OCc2ccccc2)cc1C	0.112µM*	-7.3%	2.6%
CCN(CC)C(=O)c1c(NC(=O)c2ccccc2F)sc2c1CCC(C(C)(C)C)C2 (stereo unspecified)	1.3%	nt	-0.9%
SMILES	Sm TGR block	AmpC no deterg	AmpC detergent
N#C/C(=C\c1ccc([N+](=O)[O-])o1)C(=O)Nc1ccc(F)cc1	nt	-46.7%	1.2%
CCN(Cc1ccccc1)C(=O)COC(=O)Cc1c[nH]c2ccccc12	-1.5%	-13.3%	0.0%
CCC(=O)N(CCC(c1ccccc1)c1ccco1)Cc1cccs1 (stereo unspecified)	14.1µM*	47.1%	1.4%
COc1ccc(C(CNC(=O)c2c(C)nn(Cc3ccccc3)c2Cl)N2CCOCC2)cc1 (stereo unspecified)	-23.3%	158.1%	-7.0%
O=C(Cn1ncc(Cl)c(Cl)c1=O)c1ccc2c(c1)OCCO2	nt	-27.4%	nt
CC(=O)n1cc([C@@H]2C=C(C(=O)N3CCN(Cc4ccccc4)CC3)O[C@H](OCc3ccc(CO)cc3)C2)c2ccccc21	25.1µM*	141.1%	-0.8%
COC(=O)c1c(C)oc2c1cc(NS(=O)(=O)c1cccs1)c1ccccc12	?	11.2µM*	-7.1%
Nc1nc(SCc2ccc(Cl)cc2Cl)nc2nc3c(cc12)CCCC3	-7.2%	15.8µM*	-3.8%
COCCn1c(SCC(=O)N2CCC(C)CC2)nc2c(c1=O)SCC2	0.9%	2.6%	7.3%
C[C@@H]1CC=C[C@H]2[C@H]1C(=O)N(Cc1ccccc1)[C@H]2c1ccoc1	20µM*	15.0%	-11.2%
C=CCSc1ncc(C(=O)OCC)c(N)n1	5.4%	-9.9%	4.8%
C#CCn1c(S(=O)(=O)Cc2ccccc2Cl)nc(-c2ccccc2)c1-c1ccccc1	1.5%	4.47µM*	2.1%
COc1ccc(CNc2nc3ccccc3n2C)c(OC)c1	0.0%	-1.2%	5.2%
Cc1ccc2c(c1)C1C=CCC1C(C(=O)O)N2 (stereo unspecified)	0.708µM*	-36.1%	-15.7%
COc1ccc(NC(=O)COC(=O)[C@@H](NC(=O)c2c(F)cccc2F)C(C)C)cc1	6.8%	147.3%	-3.3%
Cc1ccc(NS(=O)(=O)c2ccc3c(c2)[C@H]2C=CC[C@H]2[C@@H](c2ccc(F)cc2)N3)cc1C	?	nt	5.4%
Cc1cc(NS(=O)(=O)c2ccc(NC(=O)c3ccco3)cc2)nc(C)n1	-25.2%	-18.2%	?
CCCCn1c(N)c(N(CCOC)C(=O)CSc2nnc(C)n2-c2ccc(OC)cc2)c(=O)[nH]c1=O	-3.1%	7.7%	-1.9%
CN(Cc1ccccc1)C(=O)c1ccc([N+](=O)[O-])o1	39.8µM*	-20.1%	2.4%
CCN(CC)S(=O)(=O)c1ccc(C)c(C)c1	1.9%	-11.9%	-4.6%
Cc1ccc(S(=O)(=O)NC(=S)NC2CCCCC2)cc1	31.6µM*	-23.9%	-12.7%
O=C(/C=C/c1ccc(F)cc1)N1CCCN(C(=O)/C=C/c2ccc(F)cc2)CC1	-2.0%	100.7%	5.7%
Cc1cccc(N2CCN(C(=O)CCC(=O)N3CCOc4ccc(Cl)cc43)CC2C)c1 (stereo unspecified)	6.9%	148.6%	-10.6%
CCOC(=O)C1/C(=N\O)CC(C)(O)C(C(=O)OCC)C1c1ccc(OC)c(OC)c1 (stereo unspecified)	4.8%	1.0%	-2.0%
Cc1ccc(C)n1-c1cccc(C(=O)O)c1	8.91µM*	-5.9%	-1.9%
SMILES	Sm TGR block	AmpC no deterg	AmpC detergent
CC(=O)c1ccccc1OC(=O)c1ccc([N+](=O)[O-])o1	15.8µM*	-7.3%	2.2%
CCOC(=O)CC(NS(=O)(=O)Cc1ccccc1)c1ccc(C)cc1 (stereo unspecified)	-22.9%	-10.0%	-6.3%
Cc1cccc(S(=O)Cc2ccc(C(=O)N3CCOCC3)o2)c1 (stereo unspecified)	44.7µM*	-2.2%	1.8%
COC(=O)c1ccc(CSc2ccc3nnc(-c4cccc(F)c4)n3n2)o1	25.1µM*	?	-19.0%
O=C(CSc1c2c(nc3cc(Cl)ccc13)CCCC2)NCc1ccco1	89.1µM*	-43.3%	-7.3%
C/C(CC(=O)Nc1ccc2c(c1)OCO2)=N\NC(=O)c1ccccc1N	?	7.7%	-2.7%
CCN(CC)S(=O)(=O)c1ccc(N2CCOCC2)c(NC(=O)c2ccccc2)c1	-9.0%	22.3%	-13.4%
CCOC(=O)C1CCCN(C2CC(=O)N(c3cccc(C)c3)C2=O)C1 (stereo unspecified)	25.1µM*	-6.7%	?
Cc1ccc2c(c1)=NC(=O)/C(=C/c1c(O)[nH]c(=O)[nH]c1=O)C=2	?	-28.9%	3.7%
NC(=O)C1CCN(c2oc(-c3ccccc3)nc2S(=O)(=O)c2ccc(Br)cc2)CC1	?	54.3%	4.4%

Bioassay records deposited in PubChem by National Center for Advancing Translational Sciences (NCATS).
